Assay outcomes (PubChem BioAssay)
Most compounds without a hit are left out; they make up all but 2.6% or so of the library.
ABHD5-PLIN5 inh – ABHD5-PLIN5 protein interaction inhibition; Q00G26+Q8WTS1; Split G. princeps luciferase complementation, luminescence, 4 h; inhibition, % at 4 µM; 360,000 compounds, 0.78% hits; AID 602281;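 active = inhibition above the mean inhibition across every tested compound plus 3 SD, cut at about 22% in these data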;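 note: 0% = DMSO only wells and the 100% control is not disclosed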
TLR4 MyD88 comp – inhibitors of human TLR4-MyD88 binding; 200,000 compounds, 0.18% hits; HeLa CL3-4 TLR4/MyD88 BLA complementation, FRET ratio; O00206+Q99836; inhibition, % at 8.4 µM; AID 861; in the data active = inhibition above about 25%;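 note: 0% = vehicle and 100% = reference inhibitor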
PRMT1 inh – PRMT1 (human) inhibition, primary screen. recombinant PRMT1, activity-based probe fluorescence polarization. inhibition, % at 2.79 µM. 370,000 compounds, 1.3% hits. AID 652257;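 active = inhibition above about 21% made by adding two undisclosed values, limit read from the data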
Granule exo inh – blocks lytic granule exocytosis | TALL-104 LAMP-1 surface exposure, flow cytometry; cells stimulated with thapsigargin and PMA | inhibition, % at 10 µM | 360,000 compounds, 0.66% hits;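 active = inhibition above about 55%, limit read from the data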
NOD2-RIPK2 inh – NOD2-RIPK2 protein interaction inhibition | O43353 | CHO BLA complementation NOD2-RIPK2, CCF4 ratio | inhibition, % at 4.98 µM | 360,000 compounds, 0.38% hits; in the data active = inhibition above about 21%;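 note: 0% = vehicle only and 100% = reference blocker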
Target sequence (O43353 whole entry, looked up): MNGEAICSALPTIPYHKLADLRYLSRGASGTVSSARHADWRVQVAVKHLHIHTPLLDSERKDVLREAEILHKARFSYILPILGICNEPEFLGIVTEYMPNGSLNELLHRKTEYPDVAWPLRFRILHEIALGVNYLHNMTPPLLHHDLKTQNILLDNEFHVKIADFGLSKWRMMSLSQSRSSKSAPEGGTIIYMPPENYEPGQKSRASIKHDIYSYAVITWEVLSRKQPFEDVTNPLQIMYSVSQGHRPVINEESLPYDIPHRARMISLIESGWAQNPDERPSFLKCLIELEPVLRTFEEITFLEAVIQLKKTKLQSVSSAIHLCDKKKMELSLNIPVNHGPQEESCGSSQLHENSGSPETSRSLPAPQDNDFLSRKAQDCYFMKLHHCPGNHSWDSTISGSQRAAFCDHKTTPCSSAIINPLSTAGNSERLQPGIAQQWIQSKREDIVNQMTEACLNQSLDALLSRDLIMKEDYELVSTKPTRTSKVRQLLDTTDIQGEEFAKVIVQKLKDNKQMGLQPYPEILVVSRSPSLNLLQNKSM
TLR9-MyD88 inh – blocks human TLR9 binding to MyD88. inhibition, % at 4.98 µM. 340,000 compounds, 0.21% hits. CHO BLA complementation TLR9-MyD88, CCF4 FRET ratio;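 active = inhibition above the mean over all tested compounds plus 3 SD, cut at about 21% in these data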;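 note: 0% = DMSO only wells and 100% = clavulanate BLA inhibitor control wells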
PRMT1 confirm – confirmation of human PRMT1 inhibitors | shares compounds with PRMT1 inh | recombinant His-PRMT1, activity-based probe fluorescence polarization | inhibition, % at 2.79 µM | 3,300 compounds, 42% hits;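 active = mean inhibition across replicates above the hit cutoff derived for the earlier primary screen, cut at about 22% in these data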
Starred values were filed as active, the others as inactive; x = no result given.

SMILES | ABHD5-PLIN5 inh | TLR4 MyD88 comp | PRMT1 inh | Granule exo inh | NOD2-RIPK2 inh | TLR9-MyD88 inh | PRMT1 confirm
O=C(/C=C/c1ccco1)N1CCc2ccccc21 | 5 | -10 | 4 | -2 | -7 | -9 | x
Cc1cc(C)nc(SCC(=O)Nc2ccnc3ccccc23)n1 | 2 | 1 | 1 | -2 | -3 | -1 | x
Cc1nc(SC2CC(=O)N(c3ccccc3)C2=O)n[nH]1 (stereo not given) | 2 | -7 | 50* | 0 | -12 | -1 | 63*
COC(=O)C[C@@H]1CC[C@H]2[C@@H](COc3ccc(NC(=O)Nc4ccccc4)cc3C(=O)N2C)O1 | x | x | 2 | x | x | x | x
CCN(CC)C(=S)SCC(=O)Nc1nc(=O)c2ccccc2s1 | -28 | -21 | 44* | 1 | -5 | 0 | -6
COCCn1c(-c2ccc(-c3ccccc3Cl)o2)nc2c1c(=O)[nH]c(=O)n2CC(C)C | 1 | 10 | 4 | 4 | -3 | 2 | x
Cc1ccc2occ(C3N[C@H](C(=O)O)CS3)c(=O)c2c1 (stereo not given in full) | -3 | 3 | 50* | -3 | -11 | -16 | 45*
Cc1ccc(-n2c(SCC(=O)Nc3ccc(OCc4ccccc4)cc3)nnc2-c2ccco2)cc1 | x | x | -5 | x | x | x | x
COc1cc2[nH]c(=O)c(C(=O)NCc3ccccc3Cl)c(O)c2cc1OC | 4 | x | -2 | 3 | -12 | 1 | x
O=C1CCC(=O)N1c1ccc(CSc2nc3ccccc3[nH]2)cc1 | 0 | -19 | 33* | 1 | -3 | 0 | 28*
Nc1c(C(=O)Nc2ccccc2F)sc2nc(-c3ccco3)ccc12 | 17 | 14 | 47* | 0 | 6 | 18 | 42*
Cc1ccc(S(=O)c2ccc([N+](=O)[O-])c3nonc23)cc1 (stereo not given) | 13 | x | 58* | 101* | -3 | 0 | 106*
CC(C)(C)n1nc(C2CC2)c(Br)c1NC(=O)c1ccc(Cl)cc1 | x | x | 0 | x | x | x | x
O=C(O)CSC1CC(=O)N(c2ccc(F)cc2)C1=O (stereo not given) | -2 | x | 26* | -2 | 2 | 5 | 1
COc1ccccc1OCC(=O)Nc1nnc(-c2ccco2)s1 | 1 | 0 | 73* | 1 | -10 | -2 | 2
COc1ccc(CC(=O)Nc2cccc(-c3nnc(-c4cccc(C)c4)o3)c2)cc1OC | 0 | -2 | 3 | 22 | -6 | -3 | x
CC(C)N1CC=C2C(C#N)=C(N)C(C#N)(C#N)C(c3ccccc3)C2C1 (stereo not given) | -8 | -4 | 37* | 2 | 4 | -8 | 33*
CCN1/C(=C\C(=S)Nc2ccccc2)Sc2ccccc21 | -3 | 4 | 71* | 39 | 3 | -1 | 16
Oc1c(C=NCc2ccccc2)sc2ccccc12 | -6 | -4 | 43* | -1 | -8 | 7 | 34*
Cc1ccccc1CNC(=O)C1CCC(CNS(=O)(=O)c2cccc3cccnc23)CC1 (stereo not given) | x | x | 1 | x | x | x | x
CC1(C)Cc2c(C#N)c(N)sc(=S)c2CO1 | -9 | 7 | 46* | 0 | -3 | -3 | 20
CC1(C)c2ccccc2N2CC(=O)N(CC(N)=O)C21C (stereo not given) | -5 | -1 | 56* | 1 | -1 | -3 | 14
Cn1c(SCC(=O)N2CCCC2=O)nc2ccccc2c1=O | -5 | x | -3 | -2 | -1 | -6 | x
Cc1cc2cc(C(c3nnnn3Cc3ccco3)N3CCCCC3)c(=O)[nH]c2cc1C (stereo not given) | 6 | 14 | 30* | 1 | -3 | -1 | 8
COc1cccc(-c2ccccc2C2=CC(=O)CC(C)(C)C2=O)c1 | -4 | x | 0 | 1 | 5 | 0 | x
SMILES | ABHD5-PLIN5 inh | TLR4 MyD88 comp | PRMT1 inh | Granule exo inh | NOD2-RIPK2 inh | TLR9-MyD88 inh | PRMT1 confirm
CC(=O)Nc1cccc(N2C(=O)CC(N3CCC(C(=O)N4CCCCC4)CC3)C2=O)c1 (stereo not given) | 13 | -8 | 79* | 0 | -8 | -3 | 1
CN1CCCCC(NC(=O)c2cccc([N+](=O)[O-])c2)C1=O (stereo not given) | x | x | 0 | x | x | x | x
O=C1C(Cl)=C(Nc2ccccc2O)C(=O)N1CCc1ccccc1 | -4 | -5 | 30* | 0 | 6 | 0 | 54*
C/C(=N\Nc1ccccc1C(=O)O)c1ccncc1 | 14 | x | -1 | -3 | 1 | 8 | x
C#CCNC(=O)C[C@H]1C[C@@]2(C(=O)OCC)CCCC3=C2N(CCC3)C1=O | x | x | -1 | x | x | x | x
O=C(Nc1ncc2c(n1)CC(c1ccco1)CC2=O)c1ccco1 (stereo not given) | 3 | x | 36* | -3 | -2 | -2 | 4
CCOC(=O)c1c(CN2CCN(c3ccccc3)CC2)oc2cc(Br)c(O)cc12 | -10 | x | -4 | -2 | 2 | 1 | x
O=C(Nc1ccccc1F)c1ccco1 | 12 | 6 | 2 | -2 | -5 | 8 | x
Cc1ccccc1N1C(=O)c2cccc3c(N(C)CCO)ccc(c23)C1=O | 1 | -6 | 71* | -4 | 18 | 3 | 63*
Oc1ccc(CNc2cccnc2)c2cccnc12 | x | x | 39* | x | x | x | 34*
C=CC[C@]12C[C@@]3(O[C@H](C4CCCCC4)N=C3C[C@H](c3ccc(OC)cc3)[C@H]1C)N(Cc1ccncc1)C2=O | x | x | 2 | x | x | x | x
O=C(OCCN1C(=O)c2cccc3c(N4CCOCC4)ccc(c23)C1=O)c1cc(Cl)cc(Cl)c1 | x | 5 | x | x | x | x | x
O=C(O)c1cc(O)c2c(c1)[C@H]([C@H]1c3cc(C(=O)O)cc(O)c3C(=O)c3c(O[C@@H]4O[C@H](CO)[C@@H](O)[C@H](O)[C@H]4O)cccc31)c1cccc(OC3O[C@H](CO)[C@@H](O)[C@H](O)[C@H]3O)c1C2=O (stereo not given in full) | 1 | x | 37* | 3 | -17 | -2 | 13
Cc1onc(-c2c(F)cccc2Cl)c1-c1ncc(-c2ccc(Cl)cc2)o1 | x | x | 16 | x | x | x | x
CC1(C)Cc2c(C#N)c(N3CCCC3)nc(-c3ccco3)c2CO1 | 19 | -16 | 27* | 3 | -17 | 4 | 26*
Cc1nn(C)cc1/C=N/NC(=S)Nc1ccccc1 | -13 | 5 | 39* | 0 | -1 | -2 | 4
COC(=O)[C@@]1(Cc2ccccc2)[C@H]2C(=O)N(C)C(=O)[C@H]2[C@H]2CN=C(SCC(=O)c3ccccc3)N21 | -10 | x | 45* | -5 | -15 | -2 | 33*
O=C(Nc1c(-c2ccccc2)nc2ncccn12)c1ccc(F)cc1 | x | x | -2 | x | x | x | x
COC(=O)c1ccc2c(c1)sc(=NC(=O)CCS(=O)(=O)c1ccccc1)n2C | 3 | x | -1 | 4 | -8 | -8 | x
